Results: ChEMBL document CHEMBL2218924, “A broad activity screen in support of a chemogenomic map for kinase signalling research and drug discovery” (Biochem J, 2013)

How the values were obtained:
[1] = biological target: Homeodomain-interacting protein kinase 3 (Homo sapiens) (UniProt Q9H422); conditions: at 10 µM
[2] = biological target: T1, Serine/threonine-protein kinase haspin (Homo sapiens) (UniProt Q8TF76); conditions: at 1 µM
T1 sequence (whole entry): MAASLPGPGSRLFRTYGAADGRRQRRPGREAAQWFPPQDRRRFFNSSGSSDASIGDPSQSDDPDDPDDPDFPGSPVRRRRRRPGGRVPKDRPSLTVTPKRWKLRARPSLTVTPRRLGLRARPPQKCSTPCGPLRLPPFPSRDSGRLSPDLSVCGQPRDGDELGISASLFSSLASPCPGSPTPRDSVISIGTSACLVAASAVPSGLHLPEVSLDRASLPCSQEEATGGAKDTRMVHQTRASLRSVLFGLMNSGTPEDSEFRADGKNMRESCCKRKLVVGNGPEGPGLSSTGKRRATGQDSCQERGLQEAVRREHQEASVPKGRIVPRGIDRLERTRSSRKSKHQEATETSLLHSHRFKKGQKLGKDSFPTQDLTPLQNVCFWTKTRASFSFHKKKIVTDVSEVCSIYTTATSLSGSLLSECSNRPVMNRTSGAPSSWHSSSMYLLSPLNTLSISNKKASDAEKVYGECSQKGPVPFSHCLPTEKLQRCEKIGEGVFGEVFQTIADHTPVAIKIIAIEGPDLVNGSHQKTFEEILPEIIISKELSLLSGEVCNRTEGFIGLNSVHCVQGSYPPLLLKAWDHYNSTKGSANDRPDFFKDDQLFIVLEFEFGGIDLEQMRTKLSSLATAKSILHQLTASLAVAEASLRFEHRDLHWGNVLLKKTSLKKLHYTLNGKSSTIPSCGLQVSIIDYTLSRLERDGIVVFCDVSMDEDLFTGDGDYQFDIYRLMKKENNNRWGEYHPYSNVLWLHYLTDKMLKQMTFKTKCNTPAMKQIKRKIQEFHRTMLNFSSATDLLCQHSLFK

[3] = biological target: T1, Serine/threonine-protein kinase haspin (Homo sapiens); conditions: at 10 µM
[4] = biological target: Tyrosine-protein kinase HCK (Homo sapiens) (UniProt P08631); conditions: at 1 µM
Chain of Tyrosine-protein kinase HCK (Homo sapiens) (P08631 2-526 limits assumed): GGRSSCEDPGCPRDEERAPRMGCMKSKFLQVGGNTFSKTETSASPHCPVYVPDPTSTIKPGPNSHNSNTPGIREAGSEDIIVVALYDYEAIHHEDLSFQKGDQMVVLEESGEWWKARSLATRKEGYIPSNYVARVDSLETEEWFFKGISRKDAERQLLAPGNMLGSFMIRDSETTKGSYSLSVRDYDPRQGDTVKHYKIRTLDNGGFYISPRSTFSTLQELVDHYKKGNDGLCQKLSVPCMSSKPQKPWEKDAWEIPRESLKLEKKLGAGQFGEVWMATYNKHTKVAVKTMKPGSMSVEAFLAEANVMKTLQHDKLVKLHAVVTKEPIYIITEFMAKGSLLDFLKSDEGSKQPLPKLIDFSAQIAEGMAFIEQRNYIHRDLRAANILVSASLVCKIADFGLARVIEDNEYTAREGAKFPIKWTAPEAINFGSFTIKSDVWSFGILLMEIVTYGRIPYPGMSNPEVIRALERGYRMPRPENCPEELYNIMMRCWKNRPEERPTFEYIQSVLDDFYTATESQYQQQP

[5] = biological target: Tyrosine-protein kinase HCK (Homo sapiens) (UniProt P08631); conditions: at 10 µM
[6] = biological target: Tyrosine-protein kinase HCK (Homo sapiens) (UniProt P08631); conditions: at 1 µM; remark: listed apart in the source
[7] = biological target: Tyrosine-protein kinase HCK (Homo sapiens) (UniProt P08631); conditions: at 10 µM; remark: listed apart in the source
[8] = biological target: Insulin-like growth factor 1 receptor (Homo sapiens) (UniProt P08069); conditions: at 1 µM
Chain of Insulin-like growth factor 1 receptor (Homo sapiens) (P08069 31-736 limits assumed): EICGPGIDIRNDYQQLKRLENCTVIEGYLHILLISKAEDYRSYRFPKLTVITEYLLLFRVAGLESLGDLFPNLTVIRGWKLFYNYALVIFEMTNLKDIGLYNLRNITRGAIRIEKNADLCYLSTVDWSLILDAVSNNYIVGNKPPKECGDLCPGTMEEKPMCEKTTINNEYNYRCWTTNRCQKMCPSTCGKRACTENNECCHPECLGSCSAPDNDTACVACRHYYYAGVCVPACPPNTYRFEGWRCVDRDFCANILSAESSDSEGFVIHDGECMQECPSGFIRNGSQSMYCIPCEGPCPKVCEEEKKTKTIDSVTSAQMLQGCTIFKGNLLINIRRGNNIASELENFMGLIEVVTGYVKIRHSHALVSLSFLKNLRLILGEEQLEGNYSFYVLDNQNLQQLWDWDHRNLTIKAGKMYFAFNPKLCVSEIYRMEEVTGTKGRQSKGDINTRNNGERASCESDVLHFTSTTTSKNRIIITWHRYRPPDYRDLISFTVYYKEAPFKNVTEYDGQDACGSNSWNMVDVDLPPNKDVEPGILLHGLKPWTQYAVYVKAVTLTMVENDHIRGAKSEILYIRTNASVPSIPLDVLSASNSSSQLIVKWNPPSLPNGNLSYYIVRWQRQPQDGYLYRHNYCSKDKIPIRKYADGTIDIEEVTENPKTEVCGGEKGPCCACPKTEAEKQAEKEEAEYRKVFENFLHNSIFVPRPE
Chain of Insulin-like growth factor 1 receptor (Homo sapiens) (P08069 741-1367 limits assumed): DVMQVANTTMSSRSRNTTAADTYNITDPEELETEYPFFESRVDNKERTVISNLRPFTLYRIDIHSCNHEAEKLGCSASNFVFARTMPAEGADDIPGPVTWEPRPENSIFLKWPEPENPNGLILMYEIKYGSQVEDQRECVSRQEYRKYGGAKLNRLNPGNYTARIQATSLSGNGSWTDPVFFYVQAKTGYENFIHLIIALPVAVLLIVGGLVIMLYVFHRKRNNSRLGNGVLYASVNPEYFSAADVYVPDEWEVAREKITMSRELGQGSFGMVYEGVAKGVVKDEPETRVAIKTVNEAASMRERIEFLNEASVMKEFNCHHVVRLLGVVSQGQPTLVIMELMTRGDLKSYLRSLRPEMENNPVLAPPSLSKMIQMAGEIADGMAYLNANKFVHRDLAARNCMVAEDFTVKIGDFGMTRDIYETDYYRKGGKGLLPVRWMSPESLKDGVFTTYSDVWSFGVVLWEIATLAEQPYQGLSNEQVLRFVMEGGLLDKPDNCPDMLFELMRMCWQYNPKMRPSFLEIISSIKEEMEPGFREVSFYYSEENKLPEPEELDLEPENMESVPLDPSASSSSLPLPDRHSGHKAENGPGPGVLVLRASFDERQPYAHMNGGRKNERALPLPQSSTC

[9] = biological target: Insulin-like growth factor 1 receptor (Homo sapiens) (UniProt P08069); conditions: at 10 µM
[10] = biological target: T2, Protein kinase C zeta type (Homo sapiens) (UniProt Q05513); conditions: at 10 µM
T2 sequence (whole entry): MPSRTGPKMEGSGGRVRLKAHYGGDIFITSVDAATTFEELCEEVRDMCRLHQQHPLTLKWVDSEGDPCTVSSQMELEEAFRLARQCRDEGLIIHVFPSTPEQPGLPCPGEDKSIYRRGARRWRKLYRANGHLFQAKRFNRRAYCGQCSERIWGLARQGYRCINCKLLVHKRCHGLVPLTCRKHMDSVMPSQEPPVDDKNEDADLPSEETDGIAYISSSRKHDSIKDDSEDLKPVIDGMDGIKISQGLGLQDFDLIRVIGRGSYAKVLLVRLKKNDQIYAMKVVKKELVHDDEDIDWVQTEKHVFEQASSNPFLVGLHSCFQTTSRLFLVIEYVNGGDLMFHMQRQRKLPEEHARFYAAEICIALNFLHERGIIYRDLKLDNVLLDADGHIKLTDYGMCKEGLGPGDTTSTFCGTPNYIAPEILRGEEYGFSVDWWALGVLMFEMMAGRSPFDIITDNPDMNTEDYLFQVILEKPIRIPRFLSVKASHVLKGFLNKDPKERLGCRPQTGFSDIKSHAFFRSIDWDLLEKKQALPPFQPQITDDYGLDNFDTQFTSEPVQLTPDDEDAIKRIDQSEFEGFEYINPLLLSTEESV

Chain of Homeodomain-interacting protein kinase 3 (Homo sapiens) (Q9H422 whole entry, looked up): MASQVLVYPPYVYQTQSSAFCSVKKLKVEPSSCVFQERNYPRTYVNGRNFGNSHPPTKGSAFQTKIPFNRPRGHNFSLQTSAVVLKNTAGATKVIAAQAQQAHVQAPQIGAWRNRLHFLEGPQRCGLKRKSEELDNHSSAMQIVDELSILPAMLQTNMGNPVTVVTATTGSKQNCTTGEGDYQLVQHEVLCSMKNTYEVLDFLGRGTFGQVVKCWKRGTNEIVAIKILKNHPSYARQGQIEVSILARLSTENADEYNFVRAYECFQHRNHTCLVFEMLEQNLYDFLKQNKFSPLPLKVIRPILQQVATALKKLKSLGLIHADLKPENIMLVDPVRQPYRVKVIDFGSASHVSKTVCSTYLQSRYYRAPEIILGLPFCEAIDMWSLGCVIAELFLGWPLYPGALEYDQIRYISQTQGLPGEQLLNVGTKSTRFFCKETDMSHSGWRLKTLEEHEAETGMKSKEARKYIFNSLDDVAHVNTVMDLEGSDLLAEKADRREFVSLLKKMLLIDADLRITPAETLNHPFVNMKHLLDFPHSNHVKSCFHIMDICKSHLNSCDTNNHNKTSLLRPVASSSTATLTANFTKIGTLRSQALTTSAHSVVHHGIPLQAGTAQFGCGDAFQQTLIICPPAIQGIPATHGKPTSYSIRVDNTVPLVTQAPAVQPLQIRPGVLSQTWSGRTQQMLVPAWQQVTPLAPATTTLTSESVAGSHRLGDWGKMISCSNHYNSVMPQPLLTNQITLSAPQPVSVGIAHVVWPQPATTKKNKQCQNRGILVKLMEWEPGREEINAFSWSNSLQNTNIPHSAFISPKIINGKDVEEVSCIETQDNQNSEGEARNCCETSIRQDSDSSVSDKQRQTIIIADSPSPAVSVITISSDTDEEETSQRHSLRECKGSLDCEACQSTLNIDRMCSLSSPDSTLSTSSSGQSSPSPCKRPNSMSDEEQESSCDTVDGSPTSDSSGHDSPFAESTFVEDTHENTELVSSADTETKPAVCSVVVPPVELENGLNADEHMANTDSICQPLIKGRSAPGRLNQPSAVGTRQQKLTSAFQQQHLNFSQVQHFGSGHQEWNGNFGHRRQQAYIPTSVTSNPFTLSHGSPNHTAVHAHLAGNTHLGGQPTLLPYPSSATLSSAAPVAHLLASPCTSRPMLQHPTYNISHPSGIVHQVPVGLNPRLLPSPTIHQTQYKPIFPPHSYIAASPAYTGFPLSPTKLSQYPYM

SMILES	residual activity [1] [%]	residual activity [2] [%]	residual activity [3] [%]	residual activity [4] [%]	residual activity [5] [%]	residual activity [6] [%]	residual activity [7] [%]	residual activity [8] [%]	residual activity [9] [%]	residual activity [10] [%]
Cc1nc2cc3nc(-c4cccs4)cnc3cc2n1C	97	123	79	92	67	90	34	141	61	109
COc1ccc(S(=O)(=O)N(CCO)c2ccccc2CN(C)C/C=C/c2ccc(Cl)cc2)cc1	102	82	49	87	45	98	90	121	114	–
Ic1cccc(CSc2nnc(-c3ccncc3)o2)c1	100	104	85	74	56	85	89	96	124	98
N#Cc1cnc2cnc(NCc3cccnc3)cc2c1Nc1ccc(F)c(Cl)c1	–	102	67	17	12	–	91	97	–	94
c1ccc2c(-c3ccncc3)c[nH]c2c1	91	48	8	68	65	104	89	–	–	84
CC(=O)c1ccc(N2CCOCC2)cc1O	98	78	39	84	74	97	107	148	–	106
CO[C@@H]1[C@H](N(C)C(=O)c2ccccc2)C[C@H]2O[C@]1(C)n1c3ccccc3c3c4c(c5c6ccccc6n2c5c31)C(=O)NC4	68	78	43	7	5	–	12	115	68	102
N#C/C(=C(\N)Sc1ccc(N)cc1)c1ccccc1C(F)(F)F	86	108	116	67	41	99	108	99	123	105
COc1cc2ncnc(Nc3ccc(NC(=O)c4ccccc4)cc3)c2cc1OC	90	92	59	69	20	100	60	–	135	103
Cc1cccc(-c2[nH]c(C(C)(C)C)nc2-c2ccc3c(c2)OCO3)n1	–	92	75	94	79	102	99	–	–	–
Cn1cnc2cc3c(Nc4cccc(Br)c4)ncnc3cc21	95	108	59	52	21	51	25	145	103	101
Cc1cncc2cccc(S(=O)(=O)N3CCCN(C(=O)CN)C[C@H]3C)c12	–	91	62	69	60	98	73	134	–	50
N#CCCc1ccc2c(c1)-c1[nH]c3ccc([N+](=O)[O-])cc3c1CC(=O)N2	–	–	74	30	6	27	16	117	144	41
O=C(O)c1ccc2c3c1cccc3c(=O)n1c3ccccc3nc21	48	91	92	102	81	104	95	68	74	95
CC[n+]1c(/C=C/N(C)c2ccccc2)n(-c2ccccc2)c2ccc(-c3nc4ccccc4s3)cc21	–	99	59	97	34	104	95	126	43	96
c1ccc(-c2n[nH]c3c2oc2ccccc23)cc1	61	90	48	71	51	98	81	–	139	117
Cn1nc2c3c(cccc31)C(=O)c1ccccc1-2	90	41	2	72	53	96	92	111	106	106
O=c1c2ccccc2[nH]c(=S)n1CCN1CCC(=C(c2ccc(F)cc2)c2ccc(F)cc2)CC1	88	84	52	73	38	101	101	119	104	94
CO[C@H]1[C@@H](OC)C[C@H](C)[C@@H](OC)C2=CC(=O)C=C(NC(=O)/C(C)=C/C=C/[C@H](OC)[C@@H](OC(N)=O)/C(C)=C/[C@@H]1C)C2=O	105	88	78	78	76	–	103	137	113	106

SMILES	residual activity [1] [%]	residual activity [2] [%]	residual activity [3] [%]	residual activity [4] [%]	residual activity [5] [%]	residual activity [6] [%]	residual activity [7] [%]	residual activity [8] [%]	residual activity [9] [%]	residual activity [10] [%]
CC(=O)O/N=C1\C(=C2\C(=O)Nc3cc(Br)ccc32)Nc2ccccc21	76	93	74	22	9	3	-1	142	110	95
CCN(CC)CCCCN1c2ccccc2Oc2ccc(Cl)cc21	99	81	36	101	103	109	112	136	90	112
CCOc1cc2ncnc(Nc3cccc(Br)c3)c2cc1OCC	92	97	66	34	6	17	4	89	106	69
COc1cc2ncnc(N3CCN(C(=O)Nc4ccc(Oc5ccccc5)cc4)CC3)c2cc1OC	102	79	82	79	71	91	85	–	–	116
C[C@@H](N)[C@H]1CC[C@H](C(=O)Nc2ccncc2)CC1	95	109	97	–	94	91	97	111	109	76
O=C1c2ccccc2-[n+]2ccc3c([nH]c4ccccc43)c21	87	73	107	80	57	89	83	59	67	102
CN(C)CCCn1cc(C2=C(c3c[nH]c4ccccc34)C(=O)NC2=O)c2ccccc21	35	43	12	74	54	113	84	127	–	16
Nc1cccc(-c2cc3c(Oc4cccc(O)c4)ncnc3[nH]2)c1	–	86	45	4	1	-3	-1	99	124	–
O=Nc1c(-c2c(O)[nH]c3ccccc23)[nH]c2ccccc12	19	26	19	15	5	8	1	37	26	98
Cc1cc(Nc2nc(-c3ccccc3)nc3ccccc23)n[nH]1	–	103	67	23	4	27	5	17	1	102
N#CC(C#N)=C(N)/C(C#N)=C/c1ccc(O)cc1	–	88	65	84	64	99	87	–	–	–
COc1cc2ncnc(Nc3ccc(Oc4ccccc4)cc3)c2cc1OC	105	–	–	4	5	20	3	117	112	104
COc1cc2ncc(-c3ccccc3)nc2cc1OC	100	76	64	69	56	–	–	133	–	–
CN(C)c1ccc(/C=C2\C(=O)Nc3ccccc32)cc1	94	83	46	76	32	102	77	146	139	101
Nc1nc(Nc2ccc(S(N)(=O)=O)cc2)nn1C(=S)Nc1c(F)cccc1F	21	–	–	10	4	13	1	109	98	77
Nc1ccc2ncnc(NCCc3ccc(Oc4ccccc4)cc3)c2c1	93	75	23	67	32	97	89	138	114	96
O=C1Nc2ccc(Br)cc2/C1=C\c1cc2c([nH]1)CCCC2	76	–	–	59	52	–	–	–	128	102
CCN(CC)C(=O)c1ccc(Nc2nc(OCC3CCCCC3)c3nc[nH]c3n2)cc1	62	–	–	31	5	43	7	–	–	95
